From PubChem BioAssay (NCI)
The panel holds about 83,000 compounds, 20% with a hit somewhere; the sample as a whole holds those more often.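 Treatment: one concentration, 48 hours, 96-well format. Scoring: percent growth, with anything below 10 considered active.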 Unmarked numbers belong to inactive results. Active and inactive are the calls of the source.

What follows are compounds tested on HL-60(TB) leukemia (assay: NCI-60 one-dose screen, 48 h (100 = growth as untreated, 0 = no growth, -100 = all killed)). Conditions: 10 µM unless noted.

Row | SMILES | growth
1 | O=S(=O)(Oc1ccc(-c2ccc3sccc3c2)cc1)c1ccccc1 | 99.6%
2 | COc1cc(CCNc2cnc3cc(N)cc(N)c3n2)cc(OC)c1 | 27.9%
3 | O=C1OC(c2ccc(-c3ccccc3)cc2)=C/C1=C/c1c2ccccc2cc2ccccc12 | 51%
4 | COc1ccc(CCO)cc1 | 64.3%
5 | [2H]C([2H])([2H])Oc1ccc(/C=C/C(=O)/C=C(/C=C/c2ccc(OC([2H])([2H])[2H])c(OC([2H])([2H])[2H])c2OC([2H])([2H])[2H])OB(F)F)c(OC([2H])([2H])[2H])c1OC([2H])([2H])[2H] | 52.3%
6 | COc1ccc2nc3cc(Cl)ccc3c(NC(=O)CSc3ccc(Cl)cc3)c2c1 | -50.7% (active)
7 | O=C(O)Cc1cc(=O)[nH]n(-c2ccccc2)c1=O | 95.3%
8 | C[n+]1c(/C=C/c2ccc([N+](=O)[O-])cc2)ccc2ccccc21 | 99.3%
9 | CCNC(=O)OCCc1c2ccccc2nc2ccccc12 | 95.1%
10 | CC1(c2ccc(Cl)cc2)OC(=O)CC(=O)O1 | 74.7%
11 | COC(=O)Nc1cccc(Cl)c1OC | 103%
12 | Cc1ccc(N(C(=O)CCc2c[nH]c3ccccc23)[C@H](C(=O)Nc2ccc(Cl)cc2)c2cccc([N+](=O)[O-])c2)cc1 | 70.7%
13 | O=[N+]([O-])c1cc(C(F)(F)F)ccc1Sc1ccc(C(F)(F)F)cc1[N+](=O)[O-] | 8.05% (active)
14 | CC1SC(N)=NC1=O (stereo not given) | 104%
15 | O=S(=O)(OCCOS(=O)(=O)c1ccccc1)c1ccccc1 | 92.5%
16 | COc1ccccc1/C=N/NC1=NC2C(N1)N(C)C(=O)N2C (stereo not given) | 107%
17 | O=C(CCCCN1CCOCC1)Nc1ccc(Cn2nnc3c2C(=O)c2nnn(Cc4ccc(NC(=O)CCCCN5CCOCC5)cc4)c2C3=O)cc1 | -28.4% (active)
18 | COc1cc2oc(-c3cccc(C(=O)Nc4ccc(C#N)cc4)c3)cc(=O)c2c(O)c1OC | 136%
19 | COc1cc(-c2nn(-c3cccc(NC(=O)Nc4ccc(Cl)c(Cl)c4)c3)cc2-c2ccncc2)ccc1Cl | -18.1% (active)
20 | CCCCCCCCCCCCCC/C=C\C(CC(=O)O)C(=O)O (stereo not given) | 72.4%

Row | SMILES | growth
21 | COc1cccc(-c2nnc(N)o2)c1 | 74.9%
22 | Clc1ccccc1-c1nc2ccccc2[nH]1 | 74.4%
23 | CC(=O)OC(C(=O)c1ccccc1)c1ccccc1 (stereo not given) | 114%
24 | Nc1ncnc2c1ncn2C1(CO)OCC(O)C(O)C1O (stereo not given) | 95.9%
25 | FC(F)(F)c1cccc(Oc2ccc(Nc3ncnc4ccc(OCCCN5CCOCC5)cc34)cc2Cl)c1 | 32.8%
26 | Fc1cc2[nH]ncc2c2c3c(c(-c4cn[nH]c4C(F)(F)F)nc12)CCCC3 | -9.67% (active)
27 | Nc1nc2c(ncn2C2OC3COP(=O)(O)OC4C(COP(=O)(O)OC2C3O)OC(n2cnc3c(N)ncnc32)C4O)c(=O)[nH]1 (stereo not given) | 103%
28 | COc1cc([C@@H]2c3cc4c(cc3C(O[C@@H]3O[C@@H]5CO[C@@H](c6cccs6)OC5[C@H](O)[C@H]3O)C3COC(=O)[C@@H]32)OCO4)cc(OC)c1O (stereo not given in full) | -21.7% (active)
29 | NC(=O)C1(Nc2ccc(Br)cc2)CCCC1 | 94.8%
30 | CS(=O)(=O)c1ccc(/C(=N/NC(N)=S)c2ccc(F)cc2)cc1 | 99.1%
31 | CC1SC(c2c(Cl)cccc2Cl)N(NC(=O)c2[nH]c3ccc(F)cc3c2-c2ccccc2)C1=O (stereo not given) | 103%
32 | COc1ccc(Cn2cc3c(c2-c2cc(OC)c(OC)c(OC)c2)CCc2cnoc2-3)cc1[N+](=O)[O-] | 11%
33 | COc1ccc(/C=C/c2c(C(=O)/C=C/c3ccc(F)cc3)c(C)nc3ccccc23)cc1 | 24.2%
34 | COC(=O)c1c(C)nc(Nc2nc3ccccc3s2)nc1-c1ccc(Cl)cc1Cl | 96.3%
35 | CC1(C)C(=O)/C(=C\c2cccnc2)C[C@]2(C)[C@H]3CC=C4[C@@H]5C[C@@](C)(C(=O)O)CC[C@]5(C)CC[C@@]4(C)[C@]3(C)CC[C@@H]12 | 104%
36 | O=C(Nc1ccc2ncnc(Nc3cccc(C(F)(F)F)c3)c2c1)c1cccs1 | 47.9%
37 | CCC(C)(C)C(=O)O[C@H]1C[C@@H](C)C=C2C=C[C@H](C)[C@H](CC[C@@H]3CC(SCCN)CC(=O)O3)[C@H]21 (stereo not given in full) | 37.6%
38 | Cc1cccc(NC(=O)c2sc3nc4c(cc3c2N)CCCC4)c1C | 9.11% (active)
39 | Cc1nc2sc(C(=O)Nc3cccc(Cl)c3C)c(N)c2cc1C(O)c1ccccc1 (stereo not given) | -42.3% (active)
40 | COc1cc(-c2ccc(NC(=O)NC3CC3)c(OC)c2)ccc1NC(=O)NC1CC1 | 43.6%
